Laboratory results from PubChem BioAssay AID1159580 (chemical genetic matrix, 2015).
Several values for one entry are separate records, joined by “and”; a condition that tells them apart may be missing. Identical values can stand only once. Hit rate of the full screen: of about 5,500 compounds, about 2,000 (36%) were called active. Not shown: some 18% with an inconclusive outcome. No stated cut-off is given here; in the data, active means normalized growth mostly below about 0.91 (no sharp cut-off); inconclusive means no clear call, values can overlap the other calls; inactive means mostly above about 0.92. The list shows a part of the results.

Experiment: chemical genetic growth profiling, strain panel (AID 1159580);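 further: tested at 20 µM; growth read once vehicle control cultures reached saturation at 30 °C; 1 = growth at the plate median or of vehicle wells; lower values mean less growth of the strain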
Conditions: S. cerevisiae deletion strains, growth OD

Measured: normalized growth

COc1cc(NS(=O)(=O)c2ccc(N)cc2)ncn1
inactive: locus YAL013W, strain DEP1, active compounds read low 0.998 | locus YAL021C, strain ccr4, active compounds read low 0.988 | locus YAL026C, strain drs2, active compounds read low 0.978 | locus YAL030W, strain snc1, active compounds read low 0.999 | locus YBL061C, strain skt5, active compounds read low 0.987 | locus YBR009C, strain hhf1, active compounds read low 0.996 | locus YBR021W, strain FUR4, active compounds read low 1 | locus YBR023C, strain chs3, active compounds read low 0.983 | locus YBR171W, strain sec66, active compounds read low 0.968 | locus YBR229C, strain ROT2, active compounds read low 0.955 | locus YBR231C, strain swc5, active compounds read low 0.979 | locus YBR279W, strain paf1, active compounds read low 0.964 | locus YCL011C, strain gbp2, active compounds read low 0.968 | locus YCL016C, strain dcc1, active compounds read low 0.981 | locus YCL029C, strain bik1, active compounds read low 0.977 | locus YCL061C, strain MRC1, active compounds read low 0.979 | locus YCL069W, strain vba3, active compounds read low 0.98 | locus YCR088W, strain abp1, active compounds read low 0.97 | locus YDL005C, strain med2, active compounds read low 0.978 | locus YDL035C, strain GPR1, active compounds read low 0.993 | locus YDL040C, strain nat1, active compounds read low 0.969 | locus YDL074C, strain BRE1, active compounds read low 0.966 | locus YDL101C, strain DUN1, active compounds read low 0.979 | locus YDL134C, strain PPH21, active compounds read low 1.01 | locus YDL185W, strain tfp1, active compounds read low 0.983 | locus YDL192W, strain arf1, active compounds read low 0.978 | locus YDR001C, strain nth1, active compounds read low 0.973 | locus YDR069C, strain doa4, active compounds read low 1.03 | locus YDR101C, strain arx1, active compounds read low 0.972 | locus YDR137W, strain rgp1, active compounds read low 0.991 | locus YDR159W, strain sac3, active compounds read low 0.916 | locus YDR162C, strain NBP2, active compounds read low 0.995 | locus YDR195W, strain ref2 0.918 | locus YDR297W, strain sur2, active compounds read low 1 | locus YDR318W, strain mcm21, active compounds read low 0.988 | locus YDR334W, strain swr1, active compounds read low 0.948 | locus YDR335W, strain msn5, active compounds read low 0.971 | locus YDR388W, active compounds read low 0.979 | locus YDR392W, strain spt3, active compounds read low 0.982 | locus YDR502C, strain sam2, active compounds read low 0.984 | locus YEL003W, strain gim4, active compounds read low 1 | locus YEL037C, strain rad23, active compounds read low 0.999 | locus YEL061C, strain CIN8 (second series), active compounds read low 0.96 | locus YEL061C, strain CIN8, active compounds read low 0.982 | locus YER015W, strain faa2, active compounds read low 0.984 | locus YER016W, strain bim1, active compounds read low 0.992 | locus YER110C, active compounds read low 0.973 | locus YER111C, strain swi4, active compounds read low 0.968 | locus YER155C, strain BEM2 (second series), active compounds read low 0.975 | locus YER155C, strain BEM2, active compounds read low 1 | locus YER167W, strain BCK2, active compounds read low 0.992 | locus YFR010W, strain ubp6, active compounds read low 0.97 | locus YGL078C, strain dbp3, active compounds read low 0.977 | locus YGL086W, strain mad1, active compounds read low 0.981 | locus YGL167C, strain pmr1, active compounds read low 0.981 | locus YGL173C, strain kem1, active compounds read low 0.993 | locus YGL227W, strain vid30, active compounds read low 0.959 | locus YGL240W, strain doc1, active compounds read low 0.958 | locus YGL248W, strain PDE1, active compounds read low 0.978 | locus YGL253W, strain hxk2, active compounds read low 0.979 | locus YGR078C, strain PAC10, active compounds read low 0.977 | locus YGR135W, strain pre9, active compounds read low 0.999 | locus YGR252W, strain gcn5, active compounds read low 0.987 | locus YHR013C, strain ard1, active compounds read low 0.986 | locus YHR027C, strain rpn1, active compounds read low 0.983 | locus YHR030C, strain SLT2, active compounds read low 0.997 and 0.991 | locus YHR079C, strain IRE1 (second series), active compounds read low 0.99 | locus YHR079C, strain IRE1, active compounds read low 0.97 | locus YHR094C, strain hxt1, active compounds read low 0.987 | locus YHR129C, strain ARP1, active compounds read low 0.995 | locus YHR142W, strain chs7, active compounds read low 0.968 | locus YHR200W, strain rpn10, active compounds read low 0.982 | locus YIL066C, strain RNR3, active compounds read low 0.976 | locus YIL073C, strain SPO22, active compounds read low 1.02 | locus YIL125W, strain kgd1, active compounds read low 0.982 | locus YIR030C, strain dcg1, active compounds read low 0.974 | locus YJL092W, strain hpr5, active compounds read low 0.98 | locus YJL095W, strain BCK1 (second series), active compounds read low 0.976 | locus YJL095W, strain BCK1, active compounds read low 0.989 and 0.983 | locus YJL115W, strain asf1, active compounds read low 0.964 | locus YJL129C, strain trk1, active compounds read low 0.963 | locus YJL134W, strain LCB3, active compounds read low 0.992 | locus YJL154C, strain vps35, active compounds read low 0.971 | locus YJL164C, strain tpk1, active compounds read low 1 | locus YJL166W, strain qcr8, active compounds read low 0.982 | locus YJL168C, strain set2, active compounds read low 0.985 | locus YJL187C, strain SWE1 (second series), active compounds read low 0.962 | locus YJL187C, strain SWE1, active compounds read low 0.981 | locus YJR043C, strain POL32, active compounds read low 0.994 | locus YJR066W, strain TOR1, active compounds read low 0.943
